Assay [1] in a line: blockers of polyQ-driven CASP3 activation – cell-based (AID 1583). As to conditions: polyglutamine-induced caspase-3 activation, cell assay; stronger effect = higher value;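 tested at 10 µM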.
Assay [2] in a line: yeast 75Q aggregation reduction – 75Q-TubU reporter (AID 1593). To be noted: Yeast 75Q polyglutamine aggregation reporter.
Assay [3] can be described thus: restoration of touch response, mutant HTT neurons – whole organism, C. elegans mechanosensory neurons, N-terminal huntingtin (AID 1599). As to conditions: C. elegans polyQ-huntingtin mechanosensory neurons, stronger effect = higher value.
The nature of assay [4]: blockers of cytochrome c efflux from mitochondria – biochemical, purified mitochondria (AID 1603).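 Further: mouse liver mitochondria challenged with calcium chloride; signal normalized to the plate average as 100%.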 As to conditions: stronger effect = lower value.
The nature of assay [5]: polyglutamine aggregate formation blockers (AID 1604). As to conditions: polyglutamine-induced protein aggregation inhibition assay; stronger effect = higher value; tested at 2.5 µM.
Assay [6] in a line: glutamate transport activators, MN-1 cells, MN-1 cell line (AID 1612).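 Further: tested at 1 µM final; 0% = mean of DMSO vehicle wells on each plate; positive means more glutamate uptake than control and negative means less.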 To be noted: MN-1 motor neuron cells, stronger effect = higher value.
Assay [7] in a line: 75Q-TubH aggregate inhibition, S. cerevisiae, yeast (AID 1616). To be noted: S. cerevisiae 75Q-TubH polyglutamine aggregation suppression; stronger effect = higher value.
The nature of assay [8]: P. berghei load reduction in hepatocytes – cell-based, HepG2, luciferase luminescence, HepG2 viability, primary screen (AID 624349).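 Further: 100% = mean of DMSO negative control wells on the same plate.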 As to conditions: P. berghei liver stage in HepG2, luciferase luminescence, concentration not given here; parasite load remaining: stronger effect = lower value; viability: measured here: HepG2 viability without parasites.
Assay [9] can be described thus: EMT-state selective cytotoxicity in co-culture – imaging, PC-3E GFP, TEM4-18 mCherry, primary screen (AID 1345086;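 active means compounds killing one labelled cell type while sparing the other, by normalised counts and ratio limits, not self-fluorescent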;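 on all read-outs here: cells exposed to compound for 72 h before imaging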;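 on red/green cell ratio (normalised): normalised mesenchymal count divided by normalised epithelial count so high means epithelial killing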). To be noted: PC-3E GFP / TEM4-18 mCherry co-culture, imaging cell counts, at 1 µM; for red/green cell ratio (normalised): actives lie on both sides, counts scaled to control wells, 1 = unselective.
Assay [10] is described as follows: viability loss with induced miR-34 in A549 – imaging, A549 dox-inducible miR-34, nuclei and caspase counts, primary screen (AID 1347080;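 active means compounds whose cell count with miR-34 switched on is under 0.7 times the count with it off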). To be noted: A549 miR-34 inducible, Hoechst nuclei count, 48 h.
A short description of assay [11]: GFP-Q80 aggregate reduction, neuronal-like cells, cell-based, NGF-treated PC12, GFPQ80 (AID 1614).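 Further: lower means fewer inclusions and 0 means no inclusions at all.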 As to conditions: PC12 NGF-treated GFP-polyQ80 inclusion reduction.
The mark [12] stands for this setting: measured here: epithelial PC-3E GFP cell survival.
Setting [13] is: measured here: mesenchymal TEM4-18 mCherry cell survival.
Setting [14] is: stronger effect = lower value, cell number ratio, induced over uninduced.
Where [15] appears, read: measured here: relative caspase fold change +Dox/-Dox.
Setting [16] is: measured here: total cells with miR-34 induction, stronger effect = lower value.
The mark [17] stands for this setting: measured here: total cells without miR-34 induction.

“And” between values parts separate entries of the source, which are not always exact repeats. Equal values may be shown once. For part of these data: Entries with a potency or affinity are not part of this list. The source made the active and inactive calls. Unless noted, no stated cut-off is given here; in the data, active means parasite load remaining mostly below about 12% (no sharp cut-off); inactive means mostly above about 10%.

In the case of `C#C[C@]1(O)CCC2C3CCC4=C(CCC(=O)C4)C3CC[C@@]21C` (some centres undefined), in assay [1], the inhibition – broadly, the drop in the measured response relative to a control, in per cent – is -10.6%. The compound further showed a score in assay [2] of 0.8. The same compound showed a rescue above control in [3] of -0.46. For the same compound, the cytochrome c release ratio in assay [4] amounted to 1.11. The inhibition of aggregation in assay [5] turned out to be 55.6%. In addition, the glutamate uptake change in [6] was -10.2%. The aggregation suppression score in [7] came to 0.537. Further, the parasite load remaining in assay [8] is 73.4% (inactive) and 48.3% (inactive). Also, in [8], the viability (in general, a read-out of living cells in per cent, often relative to untreated cells) was 71.3% and 92%. Besides, the red/green cell ratio (normalised) in assay [9] is 1.12 (inactive). The results for the normalised cell number in [9] (setting [12]) and in [9] (setting [13]) were 1.18 and 1.32, respectively. Further, the fold change is 0.929 (inactive) in [10] (setting [14]) and 1.51 in [10] (setting [15]). The cell count worked out at 11200 in assay [10] (setting [16]) and 12100 in [10] (setting [17]).

On to `CCCC(=O)O[C@]1(C(=O)CO)CCC2[C@@H]3CCC4=CC(=O)CC[C@]4(C)C3[C@@H](O)C[C@@]21C` (some centres undefined), for which the inhibition in assay [1] is -18.1%. Further, the score in assay [2] was found to be 1.15. The compound further came in with a rescue above control in assay [3] of -7.82. Besides, the cytochrome c release ratio in assay [4] stood at 1.03. In [5], the inhibition of aggregation is 77.8%. In addition, the glutamate uptake change in [6] amounted to 33.4%. For the same compound, the inclusion score in assay [11] was found to be 2. In [7], this compound registered an aggregation suppression score of 1.38. For the same compound, the parasite load remaining in assay [8] is 170% (inactive) and 68.7% (inactive). Moreover, the viability in assay [8] is 85% and 121%. The red/green cell ratio (normalised) in assay [9] was 1.26 (inactive). Besides, the normalised cell number came out at 1.07 in assay [9] (setting [12]) and 1.34 in assay [9] (setting [13]). The fold change in assay [10] (setting [14]) is 0.953 (inactive); in [10] (setting [15]), 2.16. For the same compound, the cell count in assay [10] (setting [16]) was 7610; in assay [10] (setting [17]), 7980.

Turning to `COC(=O)C1[C@H]2C[C@H]3c4[nH]c5ccccc5c4CCN3C[C@@H]2CC[C@@H]1O` (some centres undefined), the inhibition in [1] was -35.1%. Moreover, the score in assay [2] came to 1.22. The rescue above control in assay [3] came out at 15.8. In [4], the cytochrome c release ratio was 0.69. Further, the inhibition of aggregation in assay [5] was determined as 9.99%. Also, the glutamate uptake change in assay [6] was -7.18%. In assay [11], this compound had an inclusion score of 2. In assay [7], this compound displayed an aggregation suppression score of 1.41. For the same compound, the parasite load remaining in [8] was 81.2% (inactive) and 40.6% (inactive). In assay [8], the viability was 73.2% and 95.3%. For the same compound, in assay [9], the red/green cell ratio (normalised) was 1.01 (inactive). The normalised cell number came out at 1.03 in assay [9] (setting [12]) and 1.04 in [9] (setting [13]). Moreover, the fold change in [10] (setting [14]) is 0.924 (inactive); in assay [10] (setting [15]), 3.3. Also, the values for the cell count in [10] (setting [16]) and in assay [10] (setting [17]) were 12100 and 13100, respectively.

`NC[C@@H]1O[C@H](O[C@@H]2[C@@H](CO)OC(O[C@@H]3[C@@H](O)[C@H](N)C[C@H](N)[C@H]3OC3O[C@H](CN)[C@@H](O)[C@H](O)[C@H]3N)[C@@H]2O)[C@H](N)[C@@H](O)[C@@H]1O` (some centres undefined): the inhibition in assay [1] was -14.5%. Moreover, in assay [2], the score came out at 0.97. The compound also registered a rescue above control in assay [3] of 4.93. For the same compound, the cytochrome c release ratio in assay [4] is 0.82. Moreover, the inhibition of aggregation in assay [5] was determined as 43.7%. Also, the glutamate uptake change in assay [6] was -6.09%. In [11], this compound came in with an inclusion score of 2. Besides, the aggregation suppression score in assay [7] came out at 1.49. Moreover, the parasite load remaining in assay [8] was 59.3% (inactive). Further, the viability in assay [8] stood at 91.2%. Moreover, the red/green cell ratio (normalised) in [9] was 0.97 (inactive). In addition, the normalised cell number in assay [9] (setting [12]) came to 1.02; in assay [9] (setting [13]), 0.98. Moreover, the results for the fold change in [10] (setting [14]) and in assay [10] (setting [15]) were 0.934 (inactive) and 0.542, respectively. For the same compound, the cell count in [10] (setting [16]) amounted to 12000; in [10] (setting [17]) it was 12900.

As to `CC(=O)[C@@]1(O)CCC2C3C[C@H](C)C4=CC(=O)C=CC4(C)[C@@]3(F)[C@@H](O)C[C@@]21C` (some centres undefined), in assay [1], the inhibition worked out at 8.98%. Further, the score in [2] came to 1.5. In assay [3], this compound gave a rescue above control of 24.4. In addition, in assay [4], the cytochrome c release ratio came out at 0.92. In assay [5], the inhibition of aggregation is -25.4%. For the same compound, in assay [6], the glutamate uptake change was 25.3%. The compound further returned an inclusion score in assay [11] of 3. In assay [7], the aggregation suppression score was 1.45. Moreover, the parasite load remaining in assay [8] is 116% (inactive) and 26.7% (inactive). Further, the viability in assay [8] is 75.2% and 95.6%. In assay [9], the red/green cell ratio (normalised) is 1.21 (inactive). Further, the normalised cell number in [9] (setting [12]) stood at 1.18; in [9] (setting [13]), 1.43. Besides, the results for the fold change in assay [10] (setting [14]) and in assay [10] (setting [15]) were 0.851 (inactive) and 3.38, respectively. Further, the cell count worked out at 7310 in assay [10] (setting [16]) and 8590 in [10] (setting [17]).

These data come from PubChem BioAssay.
